This is a sample that favours compounds with a hit; in the whole collection about 2.4% have one here.
CHO-K1 Ca antag: M1 antagonist counterscreen hit in parental CHO-K1 cells. ATP-induced calcium, Fluo-8 fluorescence. inhibition, % at 3 µM. 360,000 compounds, 0.6% hits;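 active = inhibition above a per-plate cutoff, the plate's mean sample inhibition plus 3 SD, cut at about 24% in these data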;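 note: 0% = DMSO plus EC80 ATP and 100% = DMSO alone without ATP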
CHRM1 agonist: human M1 muscarinic receptor agonists, primary screen, Fluo-8 calcium fluorescence, CHO-K1 cells, HTS. Muscarinic acetylcholine receptor M1 (Homo sapiens), P11229. CHO-K1 hM1, agonist mode; 0% DMSO, 100% acetylcholine EC100. activation, % at 3 µM. 360,000 compounds, 0.33% hits. AID 588814, 2011;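 active = activation above the run's mean compound activation plus 3 SD, cut at about 16% in these data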;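 note: peak over basal fluorescence ratio within a 140 s kinetic read after compound addition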
Target sequence (P11229 whole entry, looked up): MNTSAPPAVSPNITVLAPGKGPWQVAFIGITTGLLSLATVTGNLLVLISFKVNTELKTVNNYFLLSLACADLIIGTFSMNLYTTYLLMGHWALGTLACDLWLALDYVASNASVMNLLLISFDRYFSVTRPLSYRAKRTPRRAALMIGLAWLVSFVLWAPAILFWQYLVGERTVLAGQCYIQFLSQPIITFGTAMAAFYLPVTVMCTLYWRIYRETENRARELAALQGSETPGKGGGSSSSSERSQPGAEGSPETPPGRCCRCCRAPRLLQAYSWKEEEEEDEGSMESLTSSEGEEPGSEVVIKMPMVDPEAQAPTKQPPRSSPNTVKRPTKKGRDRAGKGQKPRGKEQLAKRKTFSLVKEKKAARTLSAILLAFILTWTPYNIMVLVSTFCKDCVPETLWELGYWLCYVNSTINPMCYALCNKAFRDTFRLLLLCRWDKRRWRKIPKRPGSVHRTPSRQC
CHO-K1 Ca PAM: nonselective calcium activators in parental CHO-K1 cells, primary screen, counter-screen for M1 PAM project, cell-based, Fluo-8 calcium fluorescence, full deck, 1536-well; ATP EC20; 0% at ATP EC20, 100% at ATP max; activation, % at 3 µM; 360,000 compounds, 0.02% hits;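 active = activation above the run cutoff, the mean activation of all test compounds plus 3 SD, cut at about 40% in these data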;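 note: peak over basal fluorescence ratio in a 140 s read after ATP addition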
M1 PAM: human M1 muscarinic receptor positive allosteric modulators, primary screen, CHO-K1 cells, Fluo-8 calcium fluorescence, 1536-well; Muscarinic acetylcholine receptor M1 (Homo sapiens), P11229; CHO-K1 hM1, ACh EC20; 0% = ACh EC20, 100% = maximal ACh; activation, % at 3 µM; 360,000 compounds, 0.088% hits; in the data active = activation above about 19%, passing the limit was not always enough
M1 ag parental: counter-screen for M1 agonists: effect in parental CHO-K1 cells. 360,000 compounds, 0.48% hits. Fluo-8 calcium fluorescence; scaled to maximal ATP response, vehicle zero. activation, % at 3 µM; in the data active = activation above about 15%;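 note: untransfected CHO-K1 host cells lacking M1 receptor as counterscreen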
CHRM1 antagonist: human M1 muscarinic receptor antagonists, primary screen, CHO-K1 cells, Fluo-8 calcium fluorescence, 1536-well; Muscarinic acetylcholine receptor M1 (Homo sapiens), P11229; CHO-K1 hM1, ACh EC80 antagonist; inhibition, % at 3 µM; 360,000 compounds, 1.3% hits; AID 588852, 2011;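 active = percent inhibition above its own plate's cutoff, namely the mean of that plate's compound wells plus 3 SD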;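 note: peak over basal fluorescence ratio during 140 s after agonist addition; 0% = ACh EC80 plus DMSO and 100% = DMSO alone without agonist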
* = called active by the depositor; . = no result shown.

SMILES	CHO-K1 Ca antag	CHRM1 agonist	CHO-K1 Ca PAM	M1 PAM	M1 ag parental	CHRM1 antagonist
O=C(NCCSCc1ccccc1)c1ccc(C2SCC(=O)N2Cc2ccccc2)cc1 (stereo unspecified)	2	-8	-8	-34	1	60*
O=C1c2ccccc2S(=O)(=O)c2cc(C(=O)N3CCC(N4CCCC4)CC3)ccc21	-2	-15	6	-15	2	15
O=C(c1ccccc1)c1nn(-c2ccc(Cl)cc2)c(=O)cc1C(F)(F)F	6	-5	5	-20	19*	23
O=C(Nc1cccc(N2C(=O)C3CCCCC3C2=O)c1)c1ccccc1 (stereo unspecified)	-2	-1	2	-2	4	4
CNS(=O)(=O)c1cnccc1N1CCN(C)CC1	5	-12	17	6	3	-5
Cc1ccc(OCCOC(=O)C2CCN(S(=O)(=O)c3ccc(C)c(C)c3)CC2)cc1	-10	-1	4	9	1	-11
CC(C)N1CCN(c2ccncc2S(=O)(=O)N2CCN(C)CC2)CC1	-6	-8	13	-26	0	47*
Cc1c(CN2CCCCC2)c(O)n(CCCO)c(=O)c1C#N	-15	7	24	-6	1	36*
CCc1nc2c(OCC(=O)c3ccc(F)cc3)cccn2c1N(C)C(=O)c1cccs1	26*	0	-17	4	4	2
CC(Sc1ccc(Cl)cc1)C(=O)Nc1ccc(S(=O)(=O)N2CCOCC2)cc1 (stereo unspecified)	-17	22*	19	10	11	-1
Cc1ccc2nc(NC(=O)C3CCN(S(=O)(=O)c4cc([N+](=O)[O-])ccc4Cl)CC3)sc2c1	25*	-9	13	-17	5	28
Cc1c(C(=O)OCC(C)(C)CN(C)C)oc2ccccc12	-10	-4	16	-20	1	53*
CC[C@@H](C)[C@@H]1CN([C@@H](CN2CCC[C@H]2CN2C(N)=NC[C@H]2C(C)C)C(C)C)C(=N)N1CCc1ccc(Cl)c(Cl)c1	10	-12	-12	-25	0	30
CSc1nc2nc(Cl)c(Cl)nc2[nH]1	-8	1	10	0	2	-8
Cc1cc(C)cc(NS(=O)(=O)c2c(C)[nH]c(=O)[nH]c2=O)c1	27*	-2	4	11	2	-15
Cc1ccc(S(=O)(=O)N2CCC(c3nnc(SCCN4CCCC4)n3C)CC2)cc1	-4	-11	15	-23	1	26*
O=[N+]([O-])c1c(NCCCO)cc(Sc2nc3ccccc3s2)c2nonc12	19	-6	8	-13	6	33*
COc1ccc(N2CCN(S(=O)(=O)CCNC(=O)COc3cccc(OC)c3)CC2)cc1	-17	0	12	-6	8	6
COc1cccc(S(=O)(=O)N(C)C[C@@H]2OCc3cn(nn3)CCCC(=O)N([C@H](C)CO)C[C@H]2C)c1	-2	1	5	10	0	-12
CCOC(=O)c1sc(NC(=O)CSc2nc(C)cc(C)n2)c(C#N)c1C	-3	-2	9	5	0	-7
CC(=O)Nc1ccc(C(=O)NC2CCSc3ccccc32)cc1 (stereo unspecified)	-11	-6	20	8	2	-13
COC(=O)c1sccc1NC(=S)N1CCCCC1	16	-3	4	7	0	-11
O=C(Nc1ccc(Br)c(Cl)c1)c1ccco1	-1	-5	16	2	1	-5
CCC1(CC)NC(=O)N(CC(=O)N2CCc3ccccc32)C1=O	-11	-5	13	10	0	-23
CN1CCC(N(C)C(=O)c2ccc(Cl)c(S(=O)(=O)N3CCOCC3)c2)CC1	-8	7	9	3	1	-9
SMILES	CHO-K1 Ca antag	CHRM1 agonist	CHO-K1 Ca PAM	M1 PAM	M1 ag parental	CHRM1 antagonist
CCc1ccc(/C=N/NC(=O)c2nnn(-c3nonc3N)c2C(C)C)cc1	2	33*	6	24	6	-2
O=C(C[n+]1cc(-c2ccccc2)n2c1CCC2)c1cccs1	-11	-16	-8	-2	1	3
CC(C)Oc1cccc(C(=O)C2CCCN(Cc3cccn3-c3ccccn3)C2)c1 (stereo unspecified)	-3	-4	7	-23	6	41*
CN1CCN(c2c([N+](=O)[O-])cnc3ccccc23)CC1	-15	-4	28	9	1	-12
CCC1Oc2ccccc2N(CC(=O)Nc2ccccc2OC)C1=O (stereo unspecified)	24*	-5	-9	-3	2	7
CCN(CC)c1ccc(/C=N/NC(=O)CNC(=O)c2ccc3c(c2)OCCO3)cc1	-21	-11	3	31*	-1	-35
Cc1sc2ncnc(NCC(O)c3ccccc3)c2c1C (stereo unspecified)	14	-1	7	-11	17*	16
O=C(Nc1cc(Cl)ccc1-n1cncn1)c1cccc(S(=O)(=O)N2CCOCC2)c1	-19	-2	14	14	0	-12
O=C(NCCCN1CCCCCC1)C1CCCN(S(=O)(=O)c2cccc3nsnc23)C1 (stereo unspecified)	-11	-6	19	-4	0	-1
OCc1nc2ccccc2n1Cc1ccc(Cl)cc1	5	-4	-4	-5	2	5
OC(CNCC(c1ccc(Cl)cc1Cl)c1c[nH]c2ccccc12)c1ccccc1 (stereo unspecified)	2	-2	15	9	16*	-3
COCc1nc2ccccc2n1CCc1ccccc1	26*	1	-10	11	0	-7
Cc1cc(N2CCCCC2)nc(N2CCCCC2)n1	-5	28*	23	-14	2	15
CC1(C)CC(NC(=O)C2CCN(S(=O)(=O)c3ccc(F)cc3)CC2)CC(C)(C)N1	-19	-5	14	14	1	-17
CSc1ccccc1OCc1cc(C(=O)N2CCC(Oc3cccnc3)CC2)no1	0	-1	6	-19	12	39*
COc1cccc(-c2c(C(=O)N/N=C/c3ccco3)nnn2-c2nonc2N)c1	-5	35*	0	10	16*	-4
CCOc1ccccc1CN1CCN(CCCc2ccccc2)CC1CCO (stereo unspecified)	3	-9	11	-13	6	15

Assay outcomes: PubChem, The Scripps Research Institute Molecular Screening Center
